RMI-FANCM inh = disruptors of RMI1/RMI2 association with MM2 peptide – biochemical, fluorescence polarization, human, primary screen. RMI core complex with F-MM2 peptide; stronger effect = lower value. AID 1159607, 2016. 0.58% of 70,000 active. RMI core complex (RMI1/RMI2) binding to FANCM MM2 peptide, human. FP signal (polarization) at 33 µM; in the data active = FP signal below about 40
* marks the source's active call; other numbers are inactive results; ! = a repeat was not active. The full list was thinned out, with hits kept by preference.

SMILES	RMI-FANCM inh
CCOC(=O)c1cc(C#N)c(Sc2ccccc2)nc1C(F)(F)F	53
NC(=O)N1c2ccccc2CC(=O)c2ccccc21	-8*!
Cn1c2c(c(=O)n(C)c1=O)C(c1cccc(F)c1)C1=C(CC(C)(C)CC1=O)N2 (stereo not drawn)	-8*
Cc1nc(CSc2nnc3c(C)cc4ccccc4n23)cs1	61
O=C(O)c1nc2nccnc2cc1Br	17*
Cc1ccc(S(=O)(=O)NCc2ccsc2)cc1C	70
O=C(COc1ccc(F)cc1F)N1CCN(c2ccc3nncn3n2)CC1	68
Cn1c(-c2nc(C(=O)NN3CCOCC3)cs2)cc2ccccc21	3*
FC(F)(F)c1ccc2[nH]c(=S)[nH]c2c1	54
O=C(C1CCN(c2ncnc3c2sc2ncccc23)CC1)N1CCC(Cc2ccccc2)CC1	95
Cc1cc2c3c(c1)c(O)c(-c1ccccc1)c(=O)n3CCC2	62
O=[N+]([O-])c1ccccc1O[C@@H]1O[C@H](CO)[C@H](O)[C@H](O)[C@H]1O	60
O=C(Nc1cccc2c1C(=O)NC2=O)c1cc2cc([N+](=O)[O-])ccc2s1	44
CCOC(=O)CNC(c1ccccc1)c1cc(Br)ccc1NC(=O)c1ccccc1 (stereo not drawn)	62
CN(C)c1ccc(CCCNC(=O)Cc2ccc(Cl)cc2)cc1	72
CCOC(=O)N1CCc2c(sc(NC(=O)c3ccc(Br)s3)c2-c2nc3ccccc3s2)C1	6*
O=C(NC(=O)c1csc([N+](=O)[O-])c1)NN1CCOCC1	56
O=c1cc(CN2CCOCC2)c2cc3c(cc2o1)CCC3	57
O=S1(=O)CCN(CC2COc3ccccc3O2)CC1 (stereo not drawn)	56
CN1CCc2c(sc3nc(NC(=O)c4ccc(OC(F)(F)F)cc4)sc(=O)c23)C1	60
O=C(NCc1ccc2[nH]c3c(c2c1)CCCC3)c1cccs1	45
O=C(CC1CCCCN1S(=O)(=O)c1cccs1)NCCC(c1ccccc1)c1ccccc1 (stereo not drawn)	71
O=C(Nc1csc(-c2ccc(Oc3ccc(-c4nc(NC(=O)c5ccc(S(=O)(=O)N6CCOCC6)cc5)cs4)cc3)cc2)n1)c1ccc(S(=O)(=O)N2CCOCC2)cc1	9*
CCOC(=O)c1ccc(NC(=O)CCc2c(C)[nH]c(=O)[nH]c2=O)cc1	64
Nc1ncncc1-c1ccc(Cl)cc1	49
SMILES	RMI-FANCM inh
Cc1ccc(NC(=O)c2ccccc2NC(=O)c2cc(=O)c3ccccc3o2)c(C(=O)c2ccccc2)c1	62
Nc1ccc(Oc2cccnc2)nc1	-6*
COCCN1CCCc2ccc(NS(=O)(=O)c3cc(Cl)ccc3C)cc21	64
CCOC(=O)c1sc(=S)n(Cc2ccco2)c1C	59
Cc1ccc(-c2csc3ncnc(N4CCC(Cc5ccccc5)CC4)c23)cc1C	76
CCOC(=O)c1c(C)oc2c1c1c(c3ccccc32)OCN(C2CCCCC2)C1	31*
O=C(CSc1nc2sc3c(c2c(=O)n1-c1ccccc1)CCCCC3)Nc1ccccc1	71
Cc1ccc(/C=C2/SC(=S)N(NC(=O)c3cccnc3)C2=O)o1	78
O=C1/C(=C/c2cccnc2)SC(=S)N1c1ccccc1F	61
Cc1ccc(S(=O)(=O)CCC(=O)Nc2sc3c(c2C(N)=O)CCC(C)C3)cc1 (stereo not drawn)	83
O=C(O)c1cc(O)ccc1O	62
COc1ccccc1-n1ncc2c(C(C)C)nnc(SCC(N)=O)c21	63
COC(=O)c1sccc1Oc1ccc(C(F)(F)F)cc1NC(=O)Nc1ccc(Cl)cc1	61
N#C/C(=C\c1ccc([N+](=O)[O-])cc1)c1nc2ccccc2[nH]1	57
COc1cccc(-c2nnc3ccc(OCCNS(=O)(=O)c4cccc(C)c4)nn23)c1	46
CCN1CCN(CC(=O)N2N=C(c3ccc(Br)cc3)CC2c2ccc(F)cc2)C(=O)C1=O (stereo not drawn)	59
O=C1C(NS(=O)(=O)c2ccccc2)=CC(=NS(=O)(=O)c2ccc(F)cc2)c2ccccc21	58
O=c1c2scc(-c3ccccc3)c2ncn1Cc1cc(=O)n2ccccc2n1	-6*
Cc1nc(/C(N)=N\OC(=O)c2c(F)cccc2Cl)cs1	62
O=C(Nc1nc2c(s1)Cc1ccccc1-2)c1ccc2ncsc2c1	74
O=C(NCCS(=O)(=O)NC1CCCCC1)c1ccccc1	53
COC(=O)c1cscc1Sc1ccc(Cl)cc1	57
CC(C)N(Cc1ccc(N(C)C)cc1)C(=O)c1sc2ccccc2c1Cl	51
CCOC(=O)c1sc2nc(-c3ccccc3)cc(-c3ccccc3)c2c1N=Cc1cc(I)cc(I)c1O	59
CC1SCC(NC(=O)Nc2ccc(Cl)cc2)CS1 (stereo not drawn)	56
SMILES	RMI-FANCM inh
O=C(CSc1ccc(F)cc1)NCCSCc1ccco1	59
COc1ccc(S(=O)(=O)N(C(=O)C2CCCCC2)c2ccc3oc(=O)sc3c2)cc1OC	60
S=c1nccc(-c2ccc(-c3cccs3)s2)[nH]1	33*
Cc1ccc(C(=O)OCCN2C(=O)c3ccccc3C2=O)cc1	58
CN1C(=O)c2cccc(NC(=O)c3c(F)cccc3Cl)c2C1=O	69
Cc1cc(NS(=O)(=O)c2ccc(NC(=O)c3oc4cc(C)c(C)cc4c3C)cc2)nc(C)n1	17*
Cc1nn(S(=O)(=O)N2CCOCC2)c(C)c1C	64
COCCCN1C(=O)/C(=C/N2CCN(c3ccccc3)CC2)SC1=S	98
CCOc1ccccc1N1C(=O)CNC1=S	55
CSc1nnc(Sc2ncc([N+](=O)[O-])s2)s1	2*
C=CCn1c(=NC(=O)c2cc3c(ccc4ccccc43)oc2=O)sc2cc(S(N)(=O)=O)ccc21	64
O=C(c1ccccc1Br)n1sc(=O)c2ccccc21	54
CCCN1CCCc2cc(CCNC(=O)COCC)ccc21	27*
O=C(NNC(=O)c1ccc[nH]1)Nc1ccccc1	50
O=C(Nc1ccc2c(c1)N(S(=O)(=O)c1ccccc1)CCC2)c1ccc(Br)o1	66
O=S(=O)(Nc1ccc(F)cc1)c1c(F)cccc1F	54
N#CC(=C(O)c1ccccc1Br)c1nc2ccccc2[nH]1	14*
COc1ccccc1-c1csc(NC(=O)C(C)C)n1	19
O=C(CN1C(=O)/C(=C/c2ccco2)SC1=S)Nc1ccc(C(=O)O)cc1	64
CCOC(=O)c1cc(C#N)c(SCC(=O)Nc2ccc(C(C)=O)cc2)[nH]c1=O	55
COc1ccc(CN2CCN(C(c3ccc(F)cc3)c3ccc(F)cc3)CC2)c(OC)c1OC	65
Cc1ccc2c(c1)N(Cc1nc(-c3ccc(Br)cc3)no1)C(=O)CO2	90
Cc1ccc2c(c1)c1c(n2C)CC[N+](C)(C)C1	71
CCCc1ccc(S(=O)(=O)Nc2ccc3c(c2)NC(=O)C(C)(C)CO3)cc1	64
Cc1cc(Cl)cc2sc(N(Cc3ccncc3)C(=O)c3ccc(C#N)cc3)nc12	84
SMILES	RMI-FANCM inh
Fc1ccc(N2CCN(C(=S)Nc3ccccc3C(F)(F)F)CC2)cc1	60
Cc1cc(F)ccc1S(=O)(=O)NCC1CCN(C2CCCC2)CC1	78
N#Cc1c(-c2cccnc2)c2c([nH]c1=O)-c1ccccc1SC2	33*
Cc1cc(=O)[nH]c(-n2nc(C)cc2NC(=O)/C=C/c2ccc3c(c2)OCO3)n1	54
C[C@H](CCC(=O)O)[C@H]1CCC2C3C(CC[C@@]21C)[C@@]1(C)CC[C@@H](O)C[C@H]1C[C@@H]3O (stereo partly drawn)	63
CN1C(=O)c2cccc(NC(=O)c3ccc(N(C)C)cc3)c2C1=O	68
O=C(Cc1ccccc1)NN1C(=O)/C(=C/c2cccc([N+](=O)[O-])c2)SC1=S	59

Compound activity deposited in PubChem by Small Molecule Screening Facility, UW Madison.
